Laboratory results as given in PubChem BioAssay.
The source made the active and inactive calls. The rule behind the calls is not given here.

experiment: inhibition of 3D7 malaria parasite growth – strain 3D7 (AID 2306);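 note: 0% = DMSO wells and 100% = chloroquine plus artemisinin control wells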; conditions: P. falciparum 3D7 erythrocytic growth, LDH absorbance, 72 h; at 2 µM; active compounds read high

Growth inhibition, active:
COc1ccc2nccc(NN=CC=Cc3ccccc3)c2c1 101%
CN(Cc1ccncc1)C(Cc1ccccc1)C1CCN(Cc2ccc(O)c(Cl)c2)CC1 (centres undefined) 96%
C[C@@H]1CN(c2cnn(C/C=C/c3ccc(NC(=O)c4ccc5nonc5c4)cc3)c(=O)c2Cl)C[C@H](C)N1 94%
Cc1oc(-c2ccccc2)nc1CCOc1ccc(C[C@H](Nc2ccccc2C(=O)c2ccccc2)C(=O)NCc2ccccn2)cc1 88%
N#CC(NC(=O)C=Cc1ccccc1)c1ccccc1 (centres undefined) 95%
COc1ccc(F)cc1-c1ccccc1CNC(=O)CN(C)S(=O)(=O)c1cc(C)cc(Cl)c1C 92%
c1ccc(CCNc2ccnc(Nc3ccc4n[nH]nc4c3)n2)cc1 101%
Oc1ccc(Cl)cc1Nc1nc(C(F)(F)F)nc2ccccc12 86%
CCOc1ccc(-c2nonc2NC(=O)c2ccc(OC)cc2)cc1OCC 98%
Cn1cc(Br)c(-c2cccc(Nc3ccnc4cc(-c5nccs5)ccc34)c2)n1 91%
O=C(/C=C/c1ccc(Cl)cc1)NCCCCCN1CCN(C(=O)Nc2ccc(Cl)c(C(F)(F)F)c2)CC1 94%
COc1c(C2CCN(CCCCNC(=O)c3ccc(-c4ccc(Cl)cc4)cc3)CC2)ccc2c1C(C)(C)CCC2(C)C 95%
Cc1noc(C)c1-c1cccc(CNCc2cccc(-c3cccc(-c4nc5ccc(F)cc5[nH]4)c3)c2)c1 103%
C=CCOC(=O)N1CCC(CNCc2ccc(-c3cccc(-c4nc5ccc(F)cc5[nH]4)c3)cc2)C1 (centres undefined) 102%
